About 410 targets per protein were measured; listed, in parts, are those with the strongest signals and a random draw of the rest.
How the values were obtained:
Assay in all cases: glycan array binding signal (z-score within array); higher = stronger binding
Conditions in all cases: glycan notation: IUPAC condensed, linker removed
[1] = target: GlcNAc(a1-4)Gal(b1-3)GlcNAc
In short: (§1)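 Glycan array data were curated from 3228 arrays in the Consortium for Functional Glycomics database and kept only where the protein sequence was available. Glycan names were converted to IUPAC-condensed notation, and columns mapping to the same glycan were averaged. The binding signal is a within-array Z-score, averaged across arrays of the same protein sequence at different concentrations or buffers and across linkers. Negative Z-scores can be read as non-binding.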

[2] = target: GlcNAc(b1-2)[GlcNAc(b1-4)]Man(a1-3)[GlcNAc(b1-4)][GlcNAc(b1-2)Man(a1-6)]Man(b1-4)GlcNAc(b1-4)GlcNAc
In short: as §1

[3] = target: GlcNAc(b1-2)[GlcNAc(b1-4)]Man(a1-3)[GlcNAc(b1-4)][GlcNAc(b1-2)[GlcNAc(b1-6)]Man(a1-6)]Man(b1-4)GlcNAc(b1-4)[Fuc(a1-6)]GlcNAc
In short: as §1

[4] = target: GlcNAc(b1-2)[GlcNAc(b1-6)]Man(a1-6)[GlcNAc(b1-2)Man(a1-3)]Man(b1-4)GlcNAc(b1-4)[Fuc(a1-6)]GlcNAc
In short: as §1

[5] = target: GlcNAc(b1-2)[GlcNAc(b1-6)]Man(a1-6)[GlcNAc(b1-4)][GlcNAc(b1-2)Man(a1-3)]Man(b1-4)GlcNAc(b1-4)GlcNAc
In short: as §1

GlcNAc(b1-3)Gal = target: GlcNAc(b1-3)Gal
In short: as §1

GlcNAc(b1-3)GalNAc = target: GlcNAc(b1-3)GalNAc
In short: as §1

[6] = target: GlcNAc(b1-3)[GlcNAc(b1-6)]Gal(b1-4)GlcNAc
In short: as §1

[7] = target: GlcNAc(b1-3)[GlcNAc(b1-6)]GalNAc
In short: as §1

GlcNAc(b1-6)GalNAc = target: GlcNAc(b1-6)GalNAc
In short: as §1

[8] = target: Man(a1-2)Man(a1-6)[Man(a1-3)]Man(a1-6)[Man(a1-2)Man(a1-2)Man(a1-3)]Man(b1-4)GlcNAc(b1-4)GlcNAc
In short: as §1

[9] = target: Man(a1-3)[Man(a1-6)]Man(b1-4)GlcNAc(b1-4)[Fuc(a1-6)]GlcNAc
In short: as §1

[10] = target: Neu5Ac(a2-3)Gal(b1-3)GalNAc6S
In short: as §1

[11] = target: Neu5Ac(a2-3)Gal(b1-3)GlcNAc(b1-4)Gal(b1-4)Glc
In short: as §1

[12] = target: Neu5Ac(a2-3)Gal(b1-3)GlcNAc6S
In short: as §1

[13] = target: Neu5Ac(a2-3)Gal(b1-3)[GlcNAc(b1-6)]GalNAc
In short: as §1

[14] = target: Neu5Ac(a2-3)Gal(b1-4)GlcNAc(b1-3)Gal(b1-4)GlcNAc(b1-3)Gal(b1-4)GlcNAc
In short: as §1

[15] = target: Neu5Ac(a2-3)Gal(b1-4)GlcNAc(b1-3)Gal(b1-4)GlcNAc(b1-6)[Gal(b1-3)]GalNAc
In short: as §1

[16] = target: Neu5Ac(a2-3)Gal(b1-4)GlcNAc(b1-3)[Neu5Ac(a2-3)Gal(b1-4)GlcNAc(b1-6)]GalNAc
In short: as §1

[17] = target: Neu5Ac(a2-3)Gal(b1-4)GlcNAc(b1-6)GalNAc
In short: as §1

[18] = target: Neu5Ac(a2-3)Gal(b1-4)[Fuc(a1-3)]GlcNAc(b1-3)Gal(b1-4)GlcNAc
In short: as §1

Neu5Ac(a2-3)GalNAc = target: Neu5Ac(a2-3)GalNAc
In short: as §1

[19] = target: Neu5Ac(a2-6)Gal(b1-4)GlcNAc(b1-2)Man(a1-3)[GlcNAc(b1-4)][Neu5Ac(a2-6)Gal(b1-4)GlcNAc(b1-2)Man(a1-6)]Man(b1-4)GlcNAc(b1-4)GlcNAc
In short: as §1

[20] = target: Neu5Ac(a2-6)Gal(b1-4)GlcNAc(b1-2)Man(a1-3)[Neu5Ac(a2-6)Gal(b1-4)GlcNAc(b1-2)Man(a1-6)]Man(b1-4)GlcNAc(b1-4)GlcNAc
In short: as §1

[21] = target: Neu5Ac(a2-6)Gal(b1-4)GlcNAc(b1-2)Man(a1-6)[Man(a1-3)]Man(b1-4)GlcNAc(b1-4)GlcNAc
In short: as §1

[22] = target: Neu5Ac(a2-6)Gal(b1-4)GlcNAc(b1-3)Gal(b1-4)GlcNAc(b1-6)[Gal(b1-3)]GalNAc
In short: as §1

[23] = target: Neu5Ac(a2-6)GlcNAc(b1-4)GlcNAc(b1-4)GlcNAc
In short: as §1

[24] = target: Neu5Ac(a2-8)Neu5Ac(a2-3)Gal(b1-3)GalNAc(b1-4)[Neu5Ac(a2-8)Neu5Ac(a2-3)]Gal(b1-4)Glc
In short: as §1

[25] = target: Neu5Ac(a2-8)Neu5Ac(a2-3)[GalNAc(b1-4)]Gal(b1-4)Glc
In short: as §1

[26] = target: Neu5Ac(a2-8)Neu5Ac(a2-8)Neu5Ac(a2-3)[Gal(b1-3)GalNAc(b1-4)]Gal(b1-4)Glc
In short: as §1

[27] = target: Neu5Ac(a2-8)Neu5Ac(a2-8)Neu5Ac(a2-8)Neu5Ac(a2-3)[GalNAc(b1-4)]Gal(b1-4)Glc
In short: as §1

[28] = target: Neu5Gc(a2-3)Gal(b1-3)GlcNAc
In short: as §1

B1: Cohesin-marm-DC-ASGPR (protein)
chain: LDITSHHHHHHDDLDAVRIKVDTVNAKPGDTVRIPVRFSGIPSKGIANCDFVYSYDPNVLEIIEIEPGDIIVDPNPDKSFDTAVYPDRKIIVFLFAEDSGTGAYAITKDGVFATIVAKVKEGAPNGLSVIKFVEVGGFANNDLVEQKTQFFDGGVNVGDTTEPATPTTPVTTPTTTDDLDAASSKFQRDLVTLRTDFSNFTSNTLAEIQALTSQGSSLQETIASLKAEVEGHKQELQAGASELQEHNKQKAHLGRCPHTCVCPSSFVCVPVHSEILLRVQQLVQDLNKLSCQVAILKNNATTERTCCPINWVEHQGSCYWFSRSGKTWPEAERYCQLENTHLVVINSREEQNFVQAHLGSAYTWMGLSDPEGVWKWVDGTDYSSGFQNWKPGQPDDWQGHGLGGGEDCAHFHPDGRWNDDVCQRSYHWVCEAGLTQASQDSHAS
**Q.** B1 was tested. Which “glycan array binding signal (z-score)” value [1] did it give?
**A.** -0.3

**Q.** What about the “glycan array binding signal (z-score)” value [2] of the same binder?
**A.** -0.278

**Q.** What about the “glycan array binding signal (z-score)” value [3] of the same binder?
**A.** -0.313

**Q.** What about the “glycan array binding signal (z-score)” value [4] of the same binder?
**A.** -0.298

**Q.** And the “glycan array binding signal (z-score)” value [5]?
**A.** -0.311

**Q.** What about the “glycan array binding signal (z-score)” value (GlcNAc(b1-3)Gal) of the same binder?
**A.** -0.306

**Q.** What about the “glycan array binding signal (z-score)” value (GlcNAc(b1-3)GalNAc) of the same binder?
**A.** -0.287

**Q.** And the “glycan array binding signal (z-score)” value [6]?
**A.** -0.313

**Q.** And the “glycan array binding signal (z-score)” value [7]?
**A.** -0.291

**Q.** What about the “glycan array binding signal (z-score)” value (GlcNAc(b1-6)GalNAc) of the same binder?
**A.** 4.74

**Q.** And the “glycan array binding signal (z-score)” value [8]?
**A.** -0.287

**Q.** What about the “glycan array binding signal (z-score)” value [9] of the same binder?
**A.** -0.31

**Q.** And the “glycan array binding signal (z-score)” value [10]?
**A.** -0.245

**Q.** And the “glycan array binding signal (z-score)” value [11]?
**A.** -0.303

**Q.** And the “glycan array binding signal (z-score)” value [12]?
**A.** -0.277

**Q.** And the “glycan array binding signal (z-score)” value [13]?
**A.** -0.303

**Q.** What about the “glycan array binding signal (z-score)” value [14] of the same binder?
**A.** -0.288

**Q.** What about the “glycan array binding signal (z-score)” value [15] of the same binder?
**A.** -0.307

**Q.** What about the “glycan array binding signal (z-score)” value [16] of the same binder?
**A.** -0.311

**Q.** What about the “glycan array binding signal (z-score)” value [17] of the same binder?
**A.** 4.81

**Q.** And the “glycan array binding signal (z-score)” value [18]?
**A.** -0.244

**Q.** And the “glycan array binding signal (z-score)” value (Neu5Ac(a2-3)GalNAc)?
**A.** -0.309

**Q.** And the “glycan array binding signal (z-score)” value [19]?
**A.** -0.308

**Q.** What about the “glycan array binding signal (z-score)” value [20] of the same binder?
**A.** -0.126

**Q.** And the “glycan array binding signal (z-score)” value [21]?
**A.** -0.314

**Q.** What about the “glycan array binding signal (z-score)” value [22] of the same binder?
**A.** -0.308

**Q.** And the “glycan array binding signal (z-score)” value [23]?
**A.** -0.312

**Q.** And the “glycan array binding signal (z-score)” value [24]?
**A.** -0.296

**Q.** What about the “glycan array binding signal (z-score)” value [25] of the same binder?
**A.** 3.43

**Q.** What about the “glycan array binding signal (z-score)” value [26] of the same binder?
**A.** -0.305

**Q.** What about the “glycan array binding signal (z-score)” value [27] of the same binder?
**A.** 5.27

**Q.** What about the “glycan array binding signal (z-score)” value [28] of the same binder?
**A.** -0.264
